Experimental data taken from PubChem BioAssay.
Records with an inconclusive call do not appear. The source made the active and inactive calls.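 Rule for the calls, unless noted: active = normalized viability below 100% at a tested concentration; inactive = the rest.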

Columns and labels:
[1] = viability loss in pontine glioma line – cell-based, SU-DIPG-XVII, MIPE5.0, CellTiter-Glo, qHTS, dose response (AID 1347060; cut-off not given, nearly all actives have AC50 up to about 26 µM;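 for AC50: cells exposed to compound for 48 hours before viability readout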); conditions: CellTiter-Glo ATP luminescence
[2] = viability loss in pontine glioma line – cell-based, SU-DIPG-IV, MIPE4.0, CellTiter-Glo, qHTS, dose response (AID 1347063; cut-off not given, nearly all actives have AC50 up to about 30 µM;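 note: compound exposure lasted 48 hours before the viability readout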); conditions: CellTiter-Glo ATP luminescence
[3] = viability loss in pontine glioma line – cell-based, SU-DIPG-XXV, MIPE5.0, CellTiter-Glo, qHTS, dose response (AID 1347065; cut-off not given, nearly all actives have AC50 up to about 26 µM;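 note: cells exposed to compound for 48 hours before ATP readout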); conditions: CellTiter-Glo ATP luminescence
[4] = growth inhibition of DIPG cells – cell-based, MIPE4.0 library, CellTiter-Glo luminescence, qHTS (AID 1347066; cut-off not given, nearly all actives have AC50 up to about 30 µM;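 note: cells exposed to compound for 48 hours before readout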); conditions: SU-DIPG-VI viability, CellTiter-Glo ATP luminescence
[5] = growth inhibition of DIPG cells – cell-based, MIPE5.0 library, qHTS (AID 1347068; cut-off not given, nearly all actives have IC50 up to about 30 µM;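 note: cells exposed to compound for 48 hours before viability readout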); conditions: SU-DIPG-XXV viability
[6] = viability loss with induced miR-34 in A549 – imaging, A549 dox-inducible miR-34, nuclei and caspase counts, primary screen (AID 1347080;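 active = compounds whose cell count with miR-34 switched on is under 0.7 times the count with it off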); conditions: A549 miR-34 inducible, Hoechst nuclei count, 48 h
[7] = MELAS cybrid and Rieske KO viability enhancers – cell-based, MELAS cybrids, Rieske KO mouse fibroblasts, CellTiter-Glo, primary screen (AID 1508586;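 active = mean z-score across replicates of 1.96 or higher in either the MELAS or the Rieske mutant cell line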;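 note: z relative to plate mean and SD of compound and empty wells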); conditions: low glucose
[8] = drug combination growth inhibition, ovarian cancer – cell-based, oncology-focused library, rucaparib conditional, profiling panel (AID 1508598); conditions: patient-derived ovarian cancer cells, CellTiter-Glo viability, 144 h, stronger effect = lower value
[9] = viability loss in pontine glioma line – cell-based, SU-DIPG-XIII, MIPE5.0, CellTiter-Glo, qHTS, dose response (AID 1347064; cut-off not given, nearly all actives have AC50 up to about 23 µM;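 for AC50: cells exposed to compound for 48 hours before the viability read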); conditions: CellTiter-Glo ATP luminescence
[10] = JHH-DIPG-1 glioma cell viability, MIPE5.0 library, CellTiter-Glo luminescence, qHTS (AID 1347067; cut-off not given, nearly all actives have AC50 up to about 26 µM;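 note: cells exposed to compound for 48 hours before readout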); conditions: JHH-DIPG-1 glioma viability, CellTiter-Glo ATP luminescence

CNC(=O)c1cc(Oc2ccc(NC(=O)Nc3ccc(Cl)c(C(F)(F)F)c3)c(F)c2)ccn1
1.02: z-score ([7]; Rieske KO mouse fibroblast survival, CellTiter-Glo 72 h)
2900: cell count ([6]; measured here: total cells without miR-34 induction)
2520: cell count ([6]; measured here: total cells with miR-34 induction, stronger effect = lower value)
inactive: fold change ([6]; stronger effect = lower value, cell number ratio, induced over uninduced) 0.87 | z-score ([7]; MELAS cybrid survival, CellTiter-Glo 48 h, stronger effect = higher value) -0.38 | viability ([8]; at 0.000305 µM, OCI-C5x cells, with rucaparib 10 µM, 100% = cells with rucaparib alone) 108% | viability ([8]; at 0.000305 µM, OCI-P5x cells, with rucaparib 20 µM, 100% = cells with rucaparib alone) 101% | viability ([8]; at 0.000305 µM, OCI-P5x cells, without rucaparib) 104% | viability ([8]; at 0.00122 µM, OCI-C5x cells, with rucaparib 10 µM, 100% = cells with rucaparib alone) 108% | viability ([8]; at 0.00122 µM, OCI-P5x cells, with rucaparib 20 µM, 100% = cells with rucaparib alone) 109% | viability ([8]; at 0.00122 µM, OCI-P5x cells, without rucaparib) 106% | viability ([8]; at 0.00488 µM, OCI-C5x cells, with rucaparib 10 µM, 100% = cells with rucaparib alone) 109% | viability ([8]; at 0.00488 µM, OCI-P5x cells, with rucaparib 20 µM, 100% = cells with rucaparib alone) 114% | viability ([8]; at 0.00488 µM, OCI-P5x cells, without rucaparib) 109% | viability ([8]; at 0.0195 µM, OCI-C5x cells, with rucaparib 10 µM, 100% = cells with rucaparib alone) 114% | viability ([8]; at 0.0195 µM, OCI-P5x cells, with rucaparib 20 µM, 100% = cells with rucaparib alone) 115% | viability ([8]; at 0.0195 µM, OCI-P5x cells, without rucaparib) 116% | viability ([8]; at 0.0781 µM, OCI-C5x cells, with rucaparib 10 µM, 100% = cells with rucaparib alone) 106% | viability ([8]; at 0.0781 µM, OCI-P5x cells, with rucaparib 20 µM, 100% = cells with rucaparib alone) 115% | viability ([8]; at 0.0781 µM, OCI-P5x cells, without rucaparib) 110% | viability ([8]; at 0.313 µM, OCI-C5x cells, with rucaparib 10 µM, 100% = cells with rucaparib alone) 104% | viability ([8]; at 0.313 µM, OCI-C5x cells, without rucaparib) 102% | viability ([8]; at 0.313 µM, OCI-P5x cells, with rucaparib 20 µM, 100% = cells with rucaparib alone) 115% | viability ([8]; at 0.313 µM, OCI-P5x cells, without rucaparib) 117% | viability ([8]; at 1.25 µM, OCI-C5x cells, with rucaparib 10 µM, 100% = cells with rucaparib alone) 107% | viability ([8]; at 1.25 µM, OCI-C5x cells, without rucaparib) 104% | viability ([8]; at 1.25 µM, OCI-P5x cells, with rucaparib 20 µM, 100% = cells with rucaparib alone) 103% | viability ([8]; at 1.25 µM, OCI-P5x cells, without rucaparib) 117% | viability ([8]; at 5 µM, OCI-C5x cells, with rucaparib 10 µM, 100% = cells with rucaparib alone) 125% | viability ([8]; at 5 µM, OCI-C5x cells, without rucaparib) 105% | viability ([8]; at 5 µM, OCI-P5x cells, without rucaparib) 121%
0.959: fold change ([6]; measured here: relative caspase fold change +Dox/-Dox)
active: AC50 [1] 16600 nM | AC50 [2] 13200 nM | AC50 [3] 20900 nM | AC50 [4] 9350 nM | IC50 [5] 20900 nM | viability ([8]; at 0.000305 µM, OCI-C5x cells, without rucaparib) 90.4% | viability ([8]; at 0.00122 µM, OCI-C5x cells, without rucaparib) 90.8% | viability ([8]; at 0.00488 µM, OCI-C5x cells, without rucaparib) 98.5% | viability ([8]; at 0.0195 µM, OCI-C5x cells, without rucaparib) 91.4% | viability ([8]; at 0.0781 µM, OCI-C5x cells, without rucaparib) 88.4% | viability ([8]; at 5 µM, OCI-P5x cells, with rucaparib 20 µM, 100% = cells with rucaparib alone) 80.9%

COC1=C2C[C@H](C)C[C@H](OC)[C@H](O)[C@@H](C)/C=C(/C)[C@H](OC(N)=O)[C@@H](OC)/C=C\C=C(\C)C(=O)NC(=CC1=O)C2=O
active: AC50 [1] 235 nM | AC50 [9] 118 nM | AC50 [3] 417 nM

CCC(=C/[C@H](C)C/C=C/C(C)=C/[C@@H](C)C(=O)[C@@H](C)[C@H](O)[C@@H](C)C/C(C)=C/C(=O)O)/C=C/[C@@H]1OC(=O)C=C[C@@H]1C
active: AC50 [1] 2.96 nM | AC50 [2] 13.9 nM | AC50 [3] 2.09 nM | AC50 [10] 18600 nM | IC50 [5] 833 nM

C[C@@H]1Cc2c([nH]c3ccccc23)[C@@H](c2c(F)cc(/C=C/C(=O)O)cc2F)N1CC(C)(C)F
inactive: outcome [1] | outcome [9]

COc1ccc(-c2cc(C(O)C3CCCCN3)c3ccccc3n2)cc1 (stereo not given)
active: AC50 [1] 20900 nM | AC50 [9] 16600 nM | AC50 [3] 29500 nM | AC50 [10] 7420 nM

O=C(/C=C\n1cnc(-c2cc(C(F)(F)F)cc(C(F)(F)F)c2)n1)NNc1ccccn1
active: AC50 [1] 2950 nM | AC50 [9] 295 nM | AC50 [3] 5250 nM | AC50 [10] 13200 nM

CCc1nc(C(N)=O)c(Nc2ccc(N3CCC(N4CCN(C)CC4)CC3)c(OC)c2)nc1NC1CCOCC1
active: AC50 [1] 2350 nM | AC50 [9] 1180 nM | AC50 [3] 833 nM | AC50 [10] 934 nM
